{"source": "PubChem BioAssay (Tox21)", "note": "Several values for one entry are separate records, joined by “and”; a condition that tells them apart may be missing. Equal values may be shown once. A structure can be active in one record and inactive in another. Activity calls are given as the source filed them. Where a call stands in place of a potency, no number is given. Calls follow the shape of the dose curve; as a rule, active = well fitted activation curve with a large enough effect in the repeat runs; inconclusive = weak or mixed curves; inactive = flat fitted curve, though single readings scatter. Potency is read from the fitted curve at half-maximal effect."}
{"assay": "Caspase-3/7 induction in CHO-K1 cells by small molecules, qHTS assay (AID 1346980); also: nearly all actives have a fitted effect of over 15% in size", "conditions": "CHO-K1 caspase-3/7 induction, Caspase-Glo luminescence, 17 h; series mostly up to 92.4 µM", "text": "National Center for Advancing Translational Sciences [NCATS]\nNIH Chemical Genomics Center [NCGC]\nU.S. Environmental Protection Agency [EPA]\nNational Institutes of Environmental Health Sciences [NIEHS]\nNational Toxicology Program [NTP]\nApoptosis is a process of programmed cell death and plays a central role in the development of multicellular organisms. It is a highly regulated process and induces cell death by activating caspases, which are the members of cysteine aspartic acid-specific protease (caspase) family. Caspases involved in apoptosis are classified by their mechanism of action as initiator caspases (caspase-2, -8, -9 and -10) and executioner caspases (caspase-3, -6, and -7). Inhibition of apoptosis results in number of cancers, autoimmune diseases, inflammatory diseases and viral infection. To identify small molecule compounds that induce apoptosis, a homogeneous, luminescent Caspase-Glo 3/7 assay was used. Wild type CHO-K1 cells were used to screen Tox21 libraries for identifying caspase-3/7 activity inducers.\nCHO-K1 cells were dispensed at 1,500 per well in 5uL of culture medium into white solid bottom 1536-well plates (Corning Life Sciences, Corning, NY) using a Multidrop Combi (Thermo Scientific, Waltham, MA) dispenser. The assay plates were incubated at 37 C and 5% CO2 for 5hr, and then 23nL of compounds dissolved in DMSO and positive control were transferred using a Pintool station (Wako, San Diego, CA). The assay plates were incubated at 37C and 5% CO2 for 17hr. For caspase-3/7 activity read, 4uL of Caspase-Glo 3/7 reagent (Promega Corporation, Madison, WI) was added to each well of the assay plates using Flying Reagent Dispenser (FRD, Aurora Discovery, San Diego, CA) and incubated the assay plates at room temperature for 30min. The luminescence signal was quantified using a ViewLux plate reader (Perkin Elmer, Shelton, CT)."}
{"smiles": "C1CCCNCC1", "Potency": "inactive"}
{"smiles": "CCCCC(CC)COC(=O)c1ccc(C(=O)OCC(CC)CCCC)cc1", "note": "(stereo not given)", "Potency": "inactive"}
{"smiles": "CCCCCNCCCCC", "Potency": "inactive"}
{"smiles": "C=CC(=O)NCOCCCC", "Potency": "inactive"}
{"smiles": "CC(=O)OC(C)(C)C1CC=C(C)CC1", "note": "(stereo not given)", "Potency": "inactive"}
{"smiles": "C=CC(C)(C)C", "Potency": "inactive"}
{"smiles": "CC(=O)OC/C=C(\\C)CCC=C(C)C", "Potency": "inactive"}
{"smiles": "CCCOC(=O)NCCCN(C)C", "Potency": "inactive"}
{"smiles": "CC(COCC(C)OC(=O)c1ccccc1)OC(=O)c1ccccc1", "note": "(stereo not given)", "Potency": "inactive"}
{"smiles": "CC(C=O)Cc1ccc(C(C)(C)C)cc1", "note": "(stereo not given)", "Potency": "inactive"}
{"smiles": "CN=C(NC#N)NCCSCc1nc[nH]c1C", "Potency": "inactive"}
{"smiles": "CC(C)c1ccc(C(C)C)cc1", "Potency": "inactive"}
{"smiles": "CC(=O)Nc1ccc(CC(=O)O)cc1", "Potency": "inactive"}
{"smiles": "CN1CCCC1=O", "Potency": "inactive"}
{"smiles": "NC(N)=S", "Potency": "inactive"}
{"smiles": "CCc1cccc(CC)c1N", "Potency": "inactive"}
{"smiles": "O=C(O)C1=NN(c2ccc(S(=O)(=O)O)cc2)C(=O)C1", "Potency": "inactive"}
{"smiles": "CC(=O)OC[C@H]1O[C@@](COC(C)=O)(O[C@H]2O[C@H](COC(C)=O)[C@@H](OC(C)=O)[C@H](OC(C)=O)[C@H]2OC(C)=O)[C@@H](OC(C)=O)[C@@H]1OC(C)=O", "Potency": "inactive"}
{"smiles": "Brc1ccc(Oc2ccc(Br)cc2)cc1", "Potency": "inactive"}
{"smiles": "CCOC(=O)c1ccc(O)cc1", "Potency": "inactive"}
{"smiles": "Cc1ccc([N+](=O)[O-])cc1N", "Potency": "inactive"}
{"smiles": "COc1ccc(N)c(OC)c1", "Potency": "inactive"}
{"smiles": "CCCCCCCCC(=O)O", "Potency": "inactive"}
{"smiles": "OC[C@H]1O[C@@H](Oc2ccc(O)cc2)[C@H](O)[C@@H](O)[C@@H]1O", "Potency": "inactive"}
{"smiles": "CC(CN1c2ccccc2Sc2ccccc21)N(C)C", "note": "(stereo not given)", "Potency": "inactive"}
{"smiles": "CO[Si](CCCNCCN)(OC)OC", "Potency": "27.7 µM (active) and inactive"}
{"smiles": "O=C1CCCCCCCCCCC1", "Potency": "inactive"}
{"smiles": "O=C(c1ccccc1)c1ccc(O)c(O)c1O", "Potency": "inactive"}
{"smiles": "CC[N+](CC)(CC(=O)Nc1c(C)cccc1C)Cc1ccccc1", "Potency": "inactive"}
{"smiles": "O=C1OC(=O)c2c(Cl)c(Cl)c(Cl)c(Cl)c21", "Potency": "inactive"}
{"smiles": "O=c1n(CCCN2CCN(c3cccc(Cl)c3)CC2)nc2ccccn12", "Potency": "inactive"}
{"smiles": "Cc1ncc(CO)c(CO)c1O", "Potency": "inactive"}
{"smiles": "Cc1cc(C)c(O)c(C)c1", "Potency": "inactive"}
{"smiles": "NC1CCCCC1N", "note": "(stereo not given)", "Potency": "inactive"}
{"smiles": "Cc1nnc(NS(=O)(=O)c2ccc(N)cc2)s1", "Potency": "inactive"}
{"smiles": "C=C(CC(=O)O)C(=O)O", "Potency": "inactive"}
{"smiles": "CCCN(CCC)C(=O)SCC", "Potency": "inactive"}
{"smiles": "COc1ccccc1[N+](=O)[O-]", "Potency": "inactive"}
{"smiles": "c1cnc2c(c1)ccc1cccnc12", "Potency": "978 nM (active) and 1.37 µM (active) and inactive"}
{"smiles": "CN1Cc2c(N)cccc2C(c2ccccc2)C1", "note": "(stereo not given)", "Potency": "inactive"}
